Compounds without any hit were thinned out: in the full panel of roughly 83,000, 20% have a hit.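 Assay: single dose, 48 h. Readout: percent growth (0 = no net growth; negative = cell death). Active: <10.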 Values without a mark were called inactive. Calls of active or inactive are those of the source.
Tests used:
Test in all cases: NCI-60 one-dose screen, 48 h (100 = growth as untreated, 0 = no growth, -100 = all killed)
Details in all cases: 10 µM unless noted
NCI-H23 lung = system: NCI-H23 lung
NCI-H226 lung = system: NCI-H226 lung
NCI-H322M lung = system: NCI-H322M lung
HOP-62 NSCLC = system: HOP-62 NSCLC
NCI-H460 lung = system: NCI-H460 lung
NCI-H522 lung = system: NCI-H522 lung
A549/ATCC NSCLC = system: A549/ATCC NSCLC
786-0 renal = system: 786-0 renal
COLO 205 colon = system: COLO 205 colon
DU-145 prostate = system: DU-145 prostate

Structure (SMILES)	growth (NCI-H23 lung)	growth (NCI-H226 lung)	growth (NCI-H322M lung)	growth (HOP-62 NSCLC)	growth (NCI-H460 lung)	growth (NCI-H522 lung)	growth (A549/ATCC NSCLC)	growth (786-0 renal)	growth (COLO 205 colon)	growth (DU-145 prostate)
OC(Cc1cccnc1)c1ccccc1 (centres undefined)	103%	107%	95.9%	105%	98%	101%	94.8%	108%	114%	–
COc1cc(/C=C/C(=O)c2ccc(F)cc2)ccc1OCCCCCOc1cc2c(cc1OC)C(=O)N1CCCC1C=N2 (centres undefined)	-32.6% (active)	-49.7% (active)	-2.96% (active)	-34.8% (active)	3.88% (active)	-59.9% (active)	4.95% (active)	-43.3% (active)	-72% (active)	-13.1% (active)
CSc1nnc(C2=CC(=O)c3ccccc3C2=O)n1-c1ccccc1	83.9%	85.5%	91.1%	100%	83.6%	64.5%	76.3%	95.2%	110%	104%
c1cnc2n[nH]c(Nc3ncnc4c3sc3ncccc34)c2c1	82.4%	93.8%	106%	90.8%	96%	82.1%	87.3%	106%	107%	115%
[O-]/[N+](=C\C=C\c1ccccc1)c1ccccc1	103%	97.8%	113%	116%	107%	102%	144%	101%	141%	111%
C=Cc1nn2c(CCC(=O)c3nc4ccccc4[nH]3)nnc2s1	99.4%	97.5%	94%	97.9%	105%	102%	105%	97.5%	–	–
Cc1cc(NC(=O)Nc2cccc3ccccc23)no1	92.9%	108%	105%	103%	101%	91%	96.9%	96.4%	154%	118%
O=C(CCc1nnc2sc(-c3ccc(Cl)cc3Cl)nn12)c1nc2ccccc2[nH]1	-35.1% (active)	-78.4% (active)	-54.7% (active)	-56.9% (active)	-57.8% (active)	-74.7% (active)	-46.1% (active)	-94.7% (active)	–	–
COc1ccc2c(c1)C(=O)c1c-2c(OCCN(C)C)nc2cc(OC)ccc12	-57.2% (active)	-25.7% (active)	19.7%	14.9%	-70.7% (active)	-22.1% (active)	-43.6% (active)	36.1%	2.84% (active)	29%
Nc1ncc(-c2cnn(C3CCNCC3)c2)cc1-c1nc2cc(Cl)ccc2o1	-61.7% (active)	-63.3% (active)	-59.1% (active)	-98.1% (active)	-100% (active)	-87.6% (active)	-100% (active)	-100% (active)	-100% (active)	-100% (active)
CCSc1nnc2n(Cc3ccccc3)c(=O)c3c(C)c(C(N)=O)sc3n12	110%	93.8%	102%	101%	109%	96%	97%	105%	121%	–
OC(CCC(O)(c1ccccc1)c1ccccc1)(c1ccccc1)c1ccccc1	80%	86.6%	102%	114%	19.9%	89.8%	68.7%	105%	103%	–
COc1ccc2c(c1)nc(N)c1c3ccccc3cn21	79.1%	95.3%	88.1%	85.6%	72.4%	58.1%	75.9%	92.7%	–	–
COc1ccc2c(c1)nc(N)c1c3cc(OC)c(OC)cc3cn21	56.1%	78.2%	84.6%	76.9%	20.5%	-8.03% (active)	43.8%	43.1%	–	–
Cn1[nH]cc(/C=N/C(N)=O)c1=O	104%	111%	124%	111%	109%	121%	106%	99.8%	110%	–
O=[N+]([O-])c1ccc(N/N=C\c2ccccc2[N+](=O)[O-])nc1	98.2%	106%	105%	123%	101%	97.5%	92.2%	104%	133%	101%
COc1ccc(-c2c(N)noc2-c2cc(OC)c3c(c2)OCCO3)cc1	1.48% (active)	-17.1% (active)	53%	23%	7.94% (active)	0.361% (active)	21.3%	13.1%	-75.8% (active)	-17.2% (active)
COc1ccc(-c2c3c(nn2-c2ccc(N)cc2)CCc2cnoc2-3)cc1OC	93.4%	95.8%	103%	104%	101%	70.4%	85.2%	84.9%	–	–
CCCCC1Nc2nc(SC)n(C)c(=O)c2CN(Cc2ccccc2)C1=O (centres undefined)	98.4%	84.9%	90.6%	97.9%	104%	76%	94.5%	78.4%	112%	112%
O=C(CCc1nnc2sc(Cc3ccccc3Cl)nn12)c1nc2ccccc2[nH]1	90.4%	89.3%	85.2%	92.1%	99.5%	96.6%	100%	85.8%	–	–
CCC1(c2ccccc2)Oc2ccccc2-n2c(C#N)c3ccccc3c2C1=O (centres undefined)	97.2%	110%	90.3%	93.6%	105%	77.5%	93.6%	93.9%	106%	114%
O=C1c2nsnc2C(=O)c2c(F)c(F)c(F)c(F)c21	-22.5% (active)	-38.2% (active)	26.9%	-86% (active)	-51.8% (active)	-67.2% (active)	-27.9% (active)	-97.1% (active)	–	–
S=C(c1ccccc1)N1CCN(c2cccc(Cl)c2)CC1	101%	99.3%	104%	102%	111%	87.5%	87.8%	107%	100%	–
O=Nc1ccc(O)c(=O)cc1	70.6%	38.4%	88.3%	88.1%	114%	-74.1% (active)	110%	15.9%	-21.6% (active)	–
COc1ccc(-n2nc3c(c2-c2ccc(OC)c(OC)c2)-c2oncc2CC3)cc1	93.3%	106%	97.7%	94.1%	90.3%	18.1%	82.5%	78%	–	–
COc1ccc2c(c1)nc(N)c1c3cc(C)c(C)cc3cn21	80.4%	86.8%	94%	84.7%	48.4%	19.6%	79.4%	91.2%	–	–
Cc1cc2c(cc1[N+](=O)[O-])NC(CNC(C)C)CC2 (centres undefined)	93.9%	93.6%	113%	103%	107%	105%	104%	92.9%	120%	105%
Cc1cc2cn3c4cccnc4[nH]c(=O)c3c2cc1C	55.7%	90.3%	91.8%	46.8%	4.12% (active)	-75% (active)	10.2%	-14.5% (active)	–	–
